Test results from the supplement of paper PMC6555819.

Experiments:
Assay in all cases: PBM binding z-score (relative to random genomic background probes); higher = stronger binding; sequences stand for … in GC…GCGATTGACAGCGTAGAATGAAGG
[1] = tested on: FXR:RXRa (NR concentration 270 nM, RXRa partner concentration 90 nM)
Procedure, shortened: (§1)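 Custom Agilent 4×180K protein-binding microarrays carried double-stranded probes. Their 34-nt variable regions held direct-repeat seeds, single-nucleotide variants, half-site ablations and random human genomic background sequences. Arrays were incubated 1 h with ligand-free nuclear receptor dimers in PBS pH 7.4, 2% milk, 0.02% Triton X-100, 1 mM DTT, 0.2 mg/mL BSA and 0.4 mg/ml salmon testes DNA. Antibodies against each partner (one per run) detected binding, and scanned fluorescence was regression-normalized. Binding z-scores use random background probes as reference.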

[2] = tested on: LXRa:RXRa (NR concentration 270 nM, RXRa partner concentration 90 nM)
Procedure, shortened: as §1

[3] = tested on: LXRa homodimer (NR concentration 270 nM)
Procedure, shortened: as §1

[4] = tested on: LXRb:RXRa (NR concentration 270 nM, RXRa partner concentration 90 nM)
Procedure, shortened: as §1

[5] = tested on: LXRb homodimer (NR concentration 270 nM)
Procedure, shortened: as §1

[6] = tested on: PPARa:RXRa (NR concentration 270 nM, RXRa partner concentration 90 nM)
Procedure, shortened: as §1

[7] = tested on: PPARg:RXRa (NR concentration 180 nM, RXRa partner concentration 90 nM)
Procedure, shortened: as §1

[8] = tested on: PPARg:RXRa 270nM:90nM, anti-RXR (NR concentration 270 nM, RXRa partner concentration 90 nM)
Procedure, shortened: as §1

[9] = tested on: PPARg:RXRa 30nM:10nM, anti-RXR (NR concentration 30 nM, RXRa partner concentration 10 nM)
Procedure, shortened: as §1

[10] = tested on: PPARg:RXRa 90nM:30nM, anti-RXR (NR concentration 90 nM, RXRa partner concentration 30 nM)
Procedure, shortened: as §1

[11] = tested on: PPARg:RXRa DBDmut IVT, anti-RXR (DBD mutation: RXRa K156A/R161A, NR concentration 270 nM, RXRa partner concentration 90 nM)
Procedure, shortened: as §1

[12] = tested on: PPARg:RXRa IVT, anti-PPARg (NR concentration 270 nM, RXRa partner concentration 90 nM)
Procedure, shortened: as §1

[13] = tested on: PPARg DBDmut:RXRa IVT, anti-PPARg (DBD mutation: PPARg1 K132A/R137A, NR concentration 270 nM, RXRa partner concentration 90 nM)
Procedure, shortened: as §1

[14] = tested on: PPARg DBDmut IVT, anti-PPARg (DBD mutation: PPARg1 K132A/R137A, NR concentration 270 nM)
Procedure, shortened: as §1

[15] = tested on: PPARg homodimer (NR concentration 180 nM)
Procedure, shortened: as §1

[16] = tested on: PXR:RXRa (NR concentration 270 nM, RXRa partner concentration 90 nM)
Procedure, shortened: as §1

[17] = tested on: PXR homodimer (NR concentration 270 nM)
Procedure, shortened: as §1

[18] = tested on: RARa:RXR (NR concentration 270 nM, RXRa partner concentration 90 nM)
Procedure, shortened: as §1

[19] = tested on: RARa homodimer (NR concentration 270 nM)
Procedure, shortened: as §1

[20] = tested on: RARb:RXRa (NR concentration 270 nM, RXRa partner concentration 90 nM)
Procedure, shortened: as §1

Sequence | PBM binding z-score [1] | PBM binding z-score [2] | PBM binding z-score [3] | PBM binding z-score [4] | PBM binding z-score [5] | PBM binding z-score [6] | PBM binding z-score [7] | PBM binding z-score [8] | PBM binding z-score [9] | PBM binding z-score [10] | PBM binding z-score [11] | PBM binding z-score [12] | PBM binding z-score [13] | PBM binding z-score [14] | PBM binding z-score [15] | PBM binding z-score [16] | PBM binding z-score [17] | PBM binding z-score [18] | PBM binding z-score [19] | PBM binding z-score [20]
TCTATTAGTTGGTTAGGGCAACCGAAACAGCGGA | 0.675 | 0.576 | 0.522 | 0.534 | 1.35 | 0.448 | -0.169 | 1.55 | 3.59 | 2.57 | 1.47 | 0.862 | 1.18 | 0.941 | 0.798 | 0.158 | 0.345 | 0.342 | 1.17 | 0.848
TCTTGTAGATCAATAGAGGATAAGAAAGTGCGCT | 0.574 | 0.33 | -0.0873 | -0.13 | -0.142 | 0.415 | 0.389 | 1.46 | 2.75 | 2.25 | 1.63 | 0.366 | 0.6 | 1.05 | 0.615 | 0.475 | 0.185 | 0.654 | 0.232 | 0.029
ATACCAAGGTGATCGTGAGGTCGTTCATACTAAC | 2.05 | 1.58 | 1.23 | 1.4 | 0.148 | 1.53 | 0.472 | 0.354 | -0.0192 | -0.0407 | 0.587 | 1.54 | 0.827 | 0.877 | 1.15 | 3.23 | 2.03 | 2.01 | 0.612 | 1.5
TTACCAAGGTGGAGGTCGTTGATCCCTCTGTAGA | 1.68 | 1.96 | 0.12 | 1.66 | -0.0737 | 1.7 | 0.691 | 2.12 | 0.972 | 1.4 | -0.0945 | 0.927 | -0.0829 | 0.467 | 0.494 | 1.37 | -0.028 | 1.58 | -0.0306 | 0.92
TCATATAGGTAAACAGGTCAAAGTCCGTAAGTTA | 2.74 | 3.19 | 2.04 | 3.12 | 0.433 | 4.55 | 5.08 | 5.37 | 4.97 | 5.43 | 5.17 | 5.48 | 3.64 | 1.86 | 2.44 | 2.77 | 0.953 | 3.52 | 1.47 | 2.8
TAGCCTAGGTCATGGGCCGGTATACCACGCGAAC | 4.76 | 3.42 | 0.261 | 2.72 | 0.0172 | 4.23 | 3.35 | 3.56 | 0.856 | 2.46 | 1.46 | 3.44 | -0.00724 | -0.404 | 1.23 | 1.8 | -0.488 | 2.94 | -0.0532 | 3.9
GCTGCTAGGTCAGGGTGGTCAGCTAACGGGTACG | 1.3 | 1.02 | -0.198 | 0.35 | -0.645 | 2.03 | 1.63 | 1.95 | -0.181 | 1.09 | 2.9 | 2.83 | 0.0307 | -1.27 | 1.2 | 0.451 | -0.345 | 1.03 | 0.165 | 3.61
CAAACTAGGTCTAAGGTCAAAGTCGAGCCAACCA | 5.18 | 4.6 | 2.94 | 4.32 | 1.16 | 6.52 | 10.5 | 9.19 | 9.22 | 10.2 | 3.97 | 5.92 | 1.31 | 0.848 | 2.46 | 4.42 | 1.59 | 4.7 | 1.21 | 4.14
AGTCAAACTTCATCTAGGTAACGTAAGATATGCT | -0.0376 | -0.223 | -0.295 | 0.127 | 0.1 | -0.0609 | 0.882 | 0.333 | 0.414 | 0.33 | 0.952 | 1.7 | 1.48 | 0.721 | -0.505 | -0.365 | 0.02 | -0.125 | 0.222 | 0.212
CCGAGTAGGTTATGGGTCATTCAGGCAACGGTGA | 2.41 | 2.13 | 0.794 | 2.57 | 0.212 | 4.37 | 7.07 | 6.9 | 5.78 | 6.93 | 3.95 | 4.54 | -0.0117 | -0.483 | 1.77 | 2.17 | 0.442 | 3.06 | 1.09 | 2.3
CCTAGTTGTTCAAGGTCACACACGCTATAGGTAC | 4.9 | 4.93 | 4.85 | 4.17 | 1.95 | 4.26 | 2.64 | 3.12 | 1.55 | 2.55 | 1.86 | 2.8 | 2.46 | 1.22 | 4.99 | 4.73 | 3.83 | 5 | 4.94 | 4.12
CGACAAAGTTCAACTAAGGTAACGTAAAGCACGC | 6.54 | 5.86 | 3.44 | 4.09 | 1.92 | 4.93 | 4.38 | 4.95 | 2.16 | 3.95 | 0.248 | 1.7 | 0.707 | 1.21 | 2.54 | 5.16 | 3.06 | 3.51 | 0.942 | 5.07
GTACCAAGCTGAATAGGTCGTTGATGAGTAGGCG | -0.533 | -0.288 | -0.35 | -0.237 | -1.03 | 0.192 | 0.271 | 0.0324 | -0.305 | -0.334 | -0.646 | -0.114 | -1.16 | -0.822 | -1.1 | -0.255 | -0.471 | 0.235 | -0.336 | 0.0822
AGTCAAAGTTCATCTAGGTACCGTAAGATATGCT | 6.55 | 6.25 | 5.57 | 3.95 | 1.62 | 4.76 | 6.25 | 6.29 | 3.36 | 5.38 | 0.148 | 2.85 | 2.26 | 1.1 | 3.06 | 5.28 | 5.43 | 3.85 | 1.42 | 4.81
